According to PubChem BioAssay (NCI):
About 83,000 compounds went through this panel and 20% of them were active in at least one assay; those are over-represented in the sample as a whole.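 Single-concentration screen, 48 h exposure, 96-well plates. Endpoint: percent growth. Below 10 = active.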 A number with no mark means an inactive call. The source made the active and inactive calls.

Test system: UACC-257 melanoma
Test: NCI-60 one-dose screen, 48 h (100 = growth as untreated, 0 = no growth, -100 = all killed)
Conditions: 10 µM unless noted

Which growth does the source give for `COC(=O)c1ccc(Cn2cnc3c(N)ncnc32)cc1` here?
Its growth is 116%.

Which growth does the source give for `CCOc1nc(-c2ccccc2)cc2c(O)c(C(=O)O)[nH]c(=O)c12` here?
The growth was 60.7%.

`COc1ccc(Nc2nc(SC)nc(-c3cccc([N+](=O)[O-])c3)c2C#N)cc1` was tested. Which growth did it give?
Its growth is 89.5%.

Which growth does the source give for `CCOC(=O)c1sc2nc(-c3cccc(O)c3)nc(N3CCOCC3)c2c1C` here?
The growth was 82.6%.

Which growth does the source give for `O=C1/C(=C/c2ccccc2)SC(=S)N1CCc1ccc(O)cc1` here?
The growth was 98.9%.

`OCC(O)c1nc2ccc3[nH]ncc3c2c2c1CCCC2` (centres undefined) was tested. Which growth did it give?
The growth was 10.2%.

With `CC[C@@H]1O[C@H](O[C@@H](c2cnc[nH]2)[C@H](NC(=O)c2nc([C@H](CC(N)=O)NC[C@@H](N)C(N)=O)nc(N)c2C)C(=O)N[C@H](C)[C@H](O)[C@H](C)C(=O)N[C@@H](C(=O)NCCc2nc(-c3nc(C(=O)NCCCCN=C(N)N)cs3)cs2)[C@@H](C)O)[C@H](O[C@@H]2O[C@H](CO)[C@H](O)[C@H](OC(N)=O)[C@@H]2O)[C@H](C)[C@@H]1C` as the molecule, how does the growth read?
Its growth is 70.9%.

Which growth does the source give for `COc1cc2c(cc1-c1c(C)noc1C)ncc1nc(C3CCC(F)(F)CC3)n([C@H](C)COC(F)F)c12` here?
The growth was 34.9%.

With `O=C1c2c(O)cc(O)cc2-c2c(-c3ccc(O)cc3)oc3cc(O)cc1c23` as the molecule, how does the growth read?
The growth was 67.5%.

How did the growth turn out when `CCN1CCN(c2nc(NCCNc3ccnc4cc(Cl)ccc34)c3ccccc3n2)CC1` was run?
The growth was 57.9%.

With `O=S(=O)(Nc1ccc(Br)c(Cl)c1)c1ccc(-c2cnc(C3CC3)o2)cc1` as the molecule, how does the growth read?
The growth was 55.5%.

Which growth does the source give for `Cc1nn(-c2cc(=O)[nH]c3ccc(Cl)cc23)c(N)c1C#N` here?
Its growth is 107%.

`Clc1ccc2c(NCCCCNc3nc(N4CCOCC4)nc4ccccc34)ccnc2c1` was tested. Which growth did it give?
The growth was 84.9%.

How did the growth turn out when `CCOc1nc(-c2ccccc2)cc2c(O)c(C(=O)N/N=C/c3ccc(O)cc3O)[nH]c(=O)c12` was run?
Its growth is -29.1% (active).

For `O=C(O)c1ccc(NC(=O)c2ccc(-c3cccc([N+](=O)[O-])c3)o2)cc1`, which growth is on record?
Its growth is 105%.

Which growth does the source give for `Cc1ccc(NS(=O)(=O)c2ccc(-c3cnc(C4CC4)o3)cc2)cc1C` here?
The growth was 49.8%.

With `O=c1ccccc(-c2ccc(-c3ccco3)cc2)c1O` as the molecule, how does the growth read?
The growth was 0.169% (active).

Which growth does the source give for `CC(C)CC1C(=O)N2CCC[C@H]2C2(O)O[C@](NC(=O)C3C=C4c5cccc6[nH]c(Br)c(c56)C[C@H]4N(C)C3)(C(C)C)C(=O)N12` (some centres undefined) here?
The growth was 51%.

With `C=CC(=O)Nc1cccc(-c2nc(SC)nc(NCCN3CCOCC3)c2C#N)c1` as the molecule, how does the growth read?
The growth was 94.1%.

Which growth does the source give for `CC(C)c1c(C(=O)c2ccccc2)c(-c2ccccc2)c(-c2ccc(F)cc2)n1CC[C@@H](O)C[C@@H](O)CC(=O)O` here?
Its growth is 83.8%.

Which growth does the source give for `O=S(=O)(Nc1ccc(NS(=O)(=O)c2ccccc2)c(Cl)c1)c1ccccc1` here?
The growth was 103%.

How did the growth turn out when `O=C(N=Nc1c(O)[nH]c2ccccc12)c1cc(-c2ccccc2)on1` was run?
Its growth is 106%.

`O=C1NC(=S)NC(=O)C1CC(=O)n1c(-c2ccccc2)nc2ccccc21` was tested. Which growth did it give?
Its growth is 111%.

With `Cn1c(O)c(N=NC(=O)c2cc(-c3ccccc3)on2)c2ccccc21` as the molecule, how does the growth read?
Its growth is 119%.

With `CN1CCN(Cc2ccc(NC(=O)c3cncc(C#Cc4cncn5ccnc45)c3)cc2C(F)(F)F)CC1` as the molecule, how does the growth read?
Its growth is 58.4%.

Test system: M14 melanoma
Test: as above
Conditions: 10 µM unless noted

For `c1csc(C2=NN3C(C2)c2ccccc2OC3c2ccncc2)c1` (centres undefined), which growth is on record?
The growth was 105%.

`CC1=CC(C)(C)Nc2ccc(Cc3ccc4c(c3)C(C)=CC(C)(C)N4)cc21` was tested. Which growth did it give?
The growth was 96.1%.

For `CCCCn1c(-c2ccc(C(=O)O/N=C(\N)c3ccc4ccccc4c3)cc2)nc(-c2ccccc2)c1-c1ccccc1`, which growth is on record?
The growth was 82.6%.

`O=C(Nc1ccc(Cl)cc1)c1cc2cc(F)ccc2cc1O` was tested. Which growth did it give?
Its growth is 15.9%.

For `Cn1cc(-c2nonc2-c2cn(C)c3ccc(F)cc23)c2cc(F)ccc21`, which growth is on record?
Its growth is 31.4%.

Which growth does the source give for `CCN(CC)S(=O)(=O)c1ccc(OC)c(NC(=O)c2[nH]c(C)c3c2CCCCC3=O)c1` here?
The growth was 42.3%.

`COc1cccc(-c2nc3sccn3c2-c2ccnc(NCCCNS(=O)(=O)c3cccc(F)c3)c2)c1` was tested. Which growth did it give?
The growth was 10.9%.

With `COc1cc(/C=C/c2cc(/C=C/c3ccc(O)c(OC)c3)n(-c3c(C)cccc3C)c(=O)n2)ccc1O` as the molecule, how does the growth read?
The growth was 8.07% (active).

For `COc1cccc(-c2nc(SCC(=O)Nc3ccc(C(=O)/C=C/c4ccc(OC)c(OC)c4)cc3)[nH]c(=O)c2C#N)c1`, which growth is on record?
Its growth is 100%.

With `Cc1cc(C)c2nc3nc(C)cc(C)c3c(N)c2c1` as the molecule, how does the growth read?
The growth was 34.1%.

`FC(F)(F)c1ccc(-c2cn3nc(-c4c[nH]c5ccc(Br)cc45)sc3n2)cc1` was tested. Which growth did it give?
Its growth is 101%.

Which growth does the source give for `CC(=O)O[C@H]1[C@@H]2OC(=O)C(CSc3ccccc3)[C@@H]2C[C@H]2O[C@]2(C)CC/C=C(\C)CCC[C@@H]1C` (some centres undefined) here?
The growth was 51.7%.

For `Cc1cc(C)nc(SC2=C(Nc3ccc(O)cc3)C(=O)N(Cc3ccccc3)C2=O)n1`, which growth is on record?
Its growth is 105% [40 µM].

How did the growth turn out when `COC(=O)c1ccc(Cn2cnc3c(N)ncnc32)cc1` was run?
The growth was 110%.

Which growth does the source give for `CCOc1nc(-c2ccccc2)cc2c(O)c(C(=O)O)[nH]c(=O)c12` here?
The growth was 102%.

`COc1ccc(Nc2nc(SC)nc(-c3cccc([N+](=O)[O-])c3)c2C#N)cc1` was tested. Which growth did it give?
The growth was 74.9%.

Which growth does the source give for `CN(C)[C@@H]1C(=O)C(C(=O)NCc2nc3[nH]cnc(=S)c3[nH]2)=C(O)[C@@]2(O)C(=O)C3=C(O)c4c(O)cccc4[C@@](C)(O)[C@H]3C[C@@H]12` here?
Its growth is 9.8% (active).

`CCOC(=O)c1sc2nc(-c3cccc(O)c3)nc(N3CCOCC3)c2c1C` was tested. Which growth did it give?
Its growth is 69.2%.

Which growth does the source give for `O=C1/C(=C/c2ccccc2)SC(=S)N1CCc1ccc(O)cc1` here?
Its growth is 97.1%.

Which growth does the source give for `OCC(O)c1nc2ccc3[nH]ncc3c2c2c1CCCC2` (centres undefined) here?
Its growth is 5.99% (active).

Which growth does the source give for `CC[C@@H]1O[C@H](O[C@@H](c2cnc[nH]2)[C@H](NC(=O)c2nc([C@H](CC(N)=O)NC[C@@H](N)C(N)=O)nc(N)c2C)C(=O)N[C@H](C)[C@H](O)[C@H](C)C(=O)N[C@@H](C(=O)NCCc2nc(-c3nc(C(=O)NCCCCN=C(N)N)cs3)cs2)[C@@H](C)O)[C@H](O[C@@H]2O[C@H](CO)[C@H](O)[C@H](OC(N)=O)[C@@H]2O)[C@H](C)[C@@H]1C` here?
Its growth is 39.2%.

Which growth does the source give for `COc1cc2c(cc1-c1c(C)noc1C)ncc1nc(C3CCC(F)(F)CC3)n([C@H](C)COC(F)F)c12` here?
The growth was 45.9%.

How did the growth turn out when `O=C1c2c(O)cc(O)cc2-c2c(-c3ccc(O)cc3)oc3cc(O)cc1c23` was run?
Its growth is 46.1%.

How did the growth turn out when `CCN1CCN(c2nc(NCCNc3ccnc4cc(Cl)ccc34)c3ccccc3n2)CC1` was run?
The growth was -76.6% (active).

With `O=S(=O)(Nc1ccc(Br)c(Cl)c1)c1ccc(-c2cnc(C3CC3)o2)cc1` as the molecule, how does the growth read?
The growth was 5.11% (active).

Which growth does the source give for `Cc1nn(-c2cc(=O)[nH]c3ccc(Cl)cc23)c(N)c1C#N` here?
Its growth is 110%.

How did the growth turn out when `Clc1ccc2c(NCCCCNc3nc(N4CCOCC4)nc4ccccc34)ccnc2c1` was run?
The growth was -66.2% (active).

Which growth does the source give for `CCOc1nc(-c2ccccc2)cc2c(O)c(C(=O)N/N=C/c3ccc(O)cc3O)[nH]c(=O)c12` here?
Its growth is 21.5%.

For `O=C(O)c1ccc(NC(=O)c2ccc(-c3cccc([N+](=O)[O-])c3)o2)cc1`, which growth is on record?
Its growth is 107%.

For `Cc1ccc(NS(=O)(=O)c2ccc(-c3cnc(C4CC4)o3)cc2)cc1C`, which growth is on record?
The growth was 25.6%.

For `O=c1ccccc(-c2ccc(-c3ccco3)cc2)c1O`, which growth is on record?
Its growth is -2.99% (active).

How did the growth turn out when `CC(C)CC1C(=O)N2CCC[C@H]2C2(O)O[C@](NC(=O)C3C=C4c5cccc6[nH]c(Br)c(c56)C[C@H]4N(C)C3)(C(C)C)C(=O)N12` (some centres undefined) was run?
The growth was 66.3%.

`C=CC(=O)Nc1cccc(-c2nc(SC)nc(NCCN3CCOCC3)c2C#N)c1` was tested. Which growth did it give?
The growth was 89.9%.

How did the growth turn out when `CC(C)c1c(C(=O)c2ccccc2)c(-c2ccccc2)c(-c2ccc(F)cc2)n1CC[C@@H](O)C[C@@H](O)CC(=O)O` was run?
Its growth is 63.8%.

How did the growth turn out when `O=S(=O)(Nc1ccc(NS(=O)(=O)c2ccccc2)c(Cl)c1)c1ccccc1` was run?
The growth was 101%.

`O=C(N=Nc1c(O)[nH]c2ccccc12)c1cc(-c2ccccc2)on1` was tested. Which growth did it give?
The growth was 104%.

For `O=C1NC(=S)NC(=O)C1CC(=O)n1c(-c2ccccc2)nc2ccccc21`, which growth is on record?
The growth was 99%.

How did the growth turn out when `Cn1c(O)c(N=NC(=O)c2cc(-c3ccccc3)on2)c2ccccc21` was run?
The growth was 101%.

`CN1CCN(Cc2ccc(NC(=O)c3cncc(C#Cc4cncn5ccnc45)c3)cc2C(F)(F)F)CC1` was tested. Which growth did it give?
The growth was 7.22% (active).
